Results: a collection of fitness landscapes (doi:10.1016/j.celrep.2020.107928)
Over roughly 81,000 sequences, “one-hybrid fitness for binding parS DNA” has its median near -0.17; the highest 2% begin near 0.51. Shown is part of a subset that was picked to be rich in the highest values.

B1: Caulobacter ParB omega fusion; a variant is named by its letters at X, in order, B8GW30 (parent)
chain: MESVVVGEPGMSEGRRGLGRGLSALLGEVDAAPAQAPGEQLGGSREAPIEILQRNPDQPRRTFREEDLEDLSNSIREKGVLQPILVRPSPDTAGEYQIVAGERAWRAAQRAGLKTVPIMVRELDDLAVLEIGIIENVQRADLNVLEEALSYKVLMEKFERTQENIAQTIGKSXSHVANXMRLLXLPDEVQSYLVSGELTAXHARAIAAAADPVALAKQIIEGGLSVRETEALARKAPNLSAGKSKGGRPPRVKDTDTQALESDLSSVLGLDVSIDHRGSTGTLTITYATLEQLDDLCNRLTRGI

Variants of: B1
Assay: one-hybrid fitness for binding parS DNA (scaled: cognate 1, non-cognate 0); higher = stronger binding
Details: with parS DNA site
How it was run: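 Caulobacter ParB libraries with four specificity codons randomised were screened by bacterial one-hybrid selection in the E. coli USO strain, using a HIS3 reporter whose site lies 19 bp from the promoter. Selection ran for 48 hours at 37°C on M9 lacking histidine, with 0.1 mM IPTG and 5 mM 3-AT. Plasmids were Illumina-sequenced before and after selection, three replicate libraries were pooled, and variants with under 10 reads were dropped. Fitness is the log change in each variant's read ratio to wild type, rescaled against the cognate and non-cognate sites.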

Variant | one-hybrid fitness for binding parS DNA
YYVT | ≤ 0.2
MVNS | ≤ 0.2
FTLM | ≤ 0.2
AFVL | ≤ 0.2
RKVR | ≤ 0.2
RKVT | 0.795
RKKM | 0.231
RKKT | 0.604
RKVD | ≤ 0.2
RKKF | 0.238
RPEH | ≤ 0.2
KRWH | ≤ 0.2
QVGR | ≤ 0.2
CDRV | ≤ 0.2
YIYL | ≤ 0.2
MNCF | ≤ 0.2
ICRD | ≤ 0.2
RTQS | 0.951
RIQS | 0.99
RAQN | 0.436
RCQS | 0.986
RIQH | ≤ 0.2
RDQS | ≤ 0.2
RIQD | ≤ 0.2
RAQD | ≤ 0.2

Variant | one-hybrid fitness for binding parS DNA
RTQD | 0.202
RPQS | ≤ 0.2
RTQH | 0.332
RAQS | 0.998
CQTC | ≤ 0.2
RWDL | ≤ 0.2
WRAH | ≤ 0.2
AEGK | ≤ 0.2
AIFS | ≤ 0.2
DPKT | ≤ 0.2
RMQN | 0.501
RHQS | 0.927
RFQN | 0.457
RMQS | 1.02
RSQD | ≤ 0.2
RFQH | ≤ 0.2
RHQN | 0.382
RMQH | 0.313
RSQN | 0.427
RSQS | 0.984
RHQH | ≤ 0.2
RFQS | 1
GAHD | ≤ 0.2
TLCR | ≤ 0.2
MEVG | ≤ 0.2

Variant | one-hybrid fitness for binding parS DNA
LAGY | ≤ 0.2
QVDH | ≤ 0.2
IRKY | ≤ 0.2
FNNR | ≤ 0.2
TAFI | ≤ 0.2
QSRA | ≤ 0.2
TERS | ≤ 0.2
APMD | ≤ 0.2
RKQS | 0.793
RKQN | 0.3
RLQH | 0.324
RLQS | 1
RLQP | 0.206
RKQD | ≤ 0.2
ERKR | ≤ 0.2
LEPN | ≤ 0.2
CCRD | ≤ 0.2
QNCR | ≤ 0.2
RQVG | 0.88
RQKN | 0.433
RQKG | 0.939
RQKH | 0.269
RQVQ | ≤ 0.2
RQVK | ≤ 0.2
WNHS | ≤ 0.2

Variant | one-hybrid fitness for binding parS DNA
KAIM | ≤ 0.2
IGNS | ≤ 0.2
NFGS | ≤ 0.2
GEDR | ≤ 0.2
QFAT | ≤ 0.2
GTTA | ≤ 0.2
ATEM | ≤ 0.2
RSKM | 0.378
RTKM | 0.594
RTVM | 0.315
RTYM | 0.341
RTRM | 0.517
RTDM | 0.289
TLKA | ≤ 0.2
TQQG | ≤ 0.2
HCKF | ≤ 0.2
YAFG | ≤ 0.2
KYYR | ≤ 0.2
ILTL | ≤ 0.2
RISD | ≤ 0.2
RCSS | 0.978
RMSS | 0.977
RHSP | ≤ 0.2
RCSD | ≤ 0.2
RHSN | 0.379

Variant | one-hybrid fitness for binding parS DNA
RHSS | 0.912
RMSH | ≤ 0.2
RISN | 0.454
RPSS | ≤ 0.2
RMSD | ≤ 0.2
RISS | 0.992
AKPM | ≤ 0.2
LGTM | ≤ 0.2
TQKH | ≤ 0.2
LPSR | ≤ 0.2
NDSK | ≤ 0.2
CAPL | ≤ 0.2
RWPN | ≤ 0.2
SQSF | ≤ 0.2
PHLE | ≤ 0.2
GVSS | ≤ 0.2
LVRT | ≤ 0.2
FMSS | ≤ 0.2
FMSQ | 0.554
RASH | 0.225
RFSH | ≤ 0.2
RKSN | 0.296
RFSP | ≤ 0.2
FMSD | ≤ 0.2
RASN | 0.435

Variant | one-hybrid fitness for binding parS DNA
RKSP | ≤ 0.2
RASS | 1
RFSS | 1.01
RKSS | 0.811
IYTS | ≤ 0.2
TWRH | ≤ 0.2
GPLA | ≤ 0.2
YVAM | ≤ 0.2
RYVW | 0.209
HRKW | ≤ 0.2
RSSS | 0.99
RSSD | ≤ 0.2
RSSP | ≤ 0.2
YNTS | ≤ 0.2
RCGT | 0.882
REGT | 0.201
RPGT | ≤ 0.2
RDGT | ≤ 0.2
RGGT | 0.493
RSGT | 0.91
TFAS | ≤ 0.2
AMCN | ≤ 0.2
LFSE | ≤ 0.2
CKQG | ≤ 0.2
NSAT | ≤ 0.2

Variant | one-hybrid fitness for binding parS DNA
RQKK | ≤ 0.2
RQVR | ≤ 0.2
RQKC | 0.926
RQVF | ≤ 0.2
RQVC | 0.828
RQKR | ≤ 0.2
RWDM | ≤ 0.2
RWNR | ≤ 0.2
RWNC | 0.79
RWDC | 0.635
RWNM | 0.221
RWDY | 0.264
GKCT | ≤ 0.2
STTT | ≤ 0.2
WKGT | ≤ 0.2
SGKS | ≤ 0.2
RITI | ≤ 0.2
RAPH | ≤ 0.2
RAPD | ≤ 0.2
RPPG | ≤ 0.2
RAIF | ≤ 0.2
RAPG | 0.569
RAIG | 0.871
RCPG | 0.81
RDPG | ≤ 0.2

Variant | one-hybrid fitness for binding parS DNA
RAIH | ≤ 0.2
NVNI | ≤ 0.2
DVVY | ≤ 0.2
LLTC | ≤ 0.2
GHGR | ≤ 0.2
HSMG | ≤ 0.2
RQEF | 0.206
ATMR | ≤ 0.2
RSAP | ≤ 0.2
RSAD | ≤ 0.2
RCAP | ≤ 0.2
RCAS | 1.01
RSAS | 0.998
RPAS | ≤ 0.2
NQVG | ≤ 0.2
TRNP | ≤ 0.2
TIYS | ≤ 0.2
IDLD | ≤ 0.2
SILM | ≤ 0.2
LWSP | ≤ 0.2
